# Results filed as inconclusive are left out. Calls of active or inactive are those of the source. How the source made its calls, unless noted: active means hit-call score of the fitted dose curve at least 0.9, where 1 is the maximum; inactive means score below 0.9.
# Columns and labels:
# [1] = CCTE_Shafer_MEA_dev_burst_duration_mean: CCTE's Neural Network Formation Assay for Mean Burst Duration, Shafer Lab (AID 2284045)
# How it was run: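 Read-out: average first-to-last-spike interval within single-electrode bursts, averaged over bursting electrodes per well, then summarised as area under the curve across days 5, 7, 9 and 12. Developing rat cortical networks were exposed from day 0.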
# [2] = CCTE_Shafer_MEA_dev_inter_network_spike_interval_mean: CCTE's Neural Network Formation Assay for Mean Inter-network Spike Interval, Shafer Lab (AID 2284047)
# How it was run: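 Primary rat cortical neurons on 16-electrode MEA wells, exposed from plating day 0 through DIV 12, compound renewed at DIV 5 and 9 media changes. Mean interval between network-spike peaks recorded DIV 5, 7, 9, 12; collapsed as trapezoidal AUC, fitted downward versus DMSO.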
# [3] = CCTE_Shafer_MEA_dev_network_spike_number: CCTE's Neural Network Formation Assay for Number of Network Spikes, Shafer Lab (AID 2284048);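 further: synchronized bursts across electrodes counted on days 5 7 9 12 and integrated as AUC; fit as a loss of signal meaning fewer network spikes than DMSO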
# How it was run: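 Developing networks of primary rat cortical neurons are treated over 12 days starting at plating, with media and compound fully replaced on DIV 5 and 9. Network spike counts from four recording days are integrated as trapezoidal AUC.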
# [4] = CCTE_Shafer_MEA_dev_network_spike_peak: CCTE's Neural Network Formation Assay for Mean Number of Electrodes in Network Spike, Shafer Lab (AID 2284049);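 further: fitted for loss of signal meaning fewer electrodes in network spikes than DMSO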
# How it was run: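 Rat cortical primary culture, 1.5 x 10^5 cells/well, 48-well MEA (16 electrodes/well). Dosing day 0 through DIV 12, full media/compound exchange DIV 5, 9. AxIS adaptive spike detection; AUC over days 5/7/9/12; loss-of-signal vs DMSO.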
# [5] = CCTE_Shafer_MEA_dev_spike_duration_mean: CCTE's Neural Network Formation Assay for Mean Spike Duration, Shafer Lab (AID 2284051);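 further: mean network spike duration pooled as area under curve over DIV 5 to 12 recordings; potency for a decrease in mean network spike duration versus DMSO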
# How it was run: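 Primary rat cortical neurons on 16-electrode MEA wells (PEI-coated, laminin in plating drop), exposed from plating through DIV 12 with compound renewed at DIV 5 and 9. Mean network-spike duration recorded DIV 5, 7, 9, 12; trapezoidal AUC across days, DMSO baseline.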
# [6] = CCTE_Shafer_MEA_dev_network_spike_duration_std: CCTE's Neural Network Formation Assay for Standard Deviation of Network Spike Duration, Shafer Lab (AID 2284052);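 further: area under curve of spike duration SD across recording days 5 to 12; hits are decreases in network spike duration SD versus DMSO vehicle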
# How it was run: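 Primary rat cortical neurons on PEI-coated 16-electrode MEA wells, exposed from plating day 0 through day 12 with compound renewed at DIV 5 and 9. Network spike duration SD recorded on days 5, 7, 9, 12, collapsed as trapezoidal AUC; loss-of-signal fit versus DMSO.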
# [7] = CCTE_Shafer_MEA_dev_per_network_spike_spike_number_mean: CCTE's Neural Network Formation Assay for Mean Number of Spikes in a Network Spike, Shafer Lab (AID 2284053);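 further: fitted as decrease in spikes per network spike relative to DMSO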
# How it was run: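 Primary rat cortical neurons on 48-well, 16-electrode MEA plates were exposed from plating to DIV 12, with dosing renewed on DIV 5 and 9. Spikes per network spike (0.05 s peak window) were recorded on DIV 5, 7, 9 and 12 and collapsed as trapezoidal AUC versus DMSO.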
# [8] = CCTE_Shafer_MEA_dev_per_network_spike_spike_percent: CCTE's Neural Network Formation Assay for Percent of Spikes in a Network Spike, Shafer Lab (AID 2284054)
# How it was run: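 Rat primary cortical cultures, 1.5 x 10^5 cells/well on MEA. Continuous compound exposure d0–12, medium/compound renewed DIV 5, 9. Network-spike spike % (0.05 s peak window), AUC over 4 recordings, DMSO baseline.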
# [9] = CCTE_Shafer_MEA_acute_AB: CCTE's Alamar Blue Assay for Cytotoxicity in the Neural Acute Assay, Shafer Lab (AID 2284069; active means hit-call score of the fitted dose curve at least 0.9, where 1 is the maximum;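 further: active compounds lower the viability signal compared with DMSO wells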)
# How it was run: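 Primary rat cortical neurons on MEA plates, exposed acutely after baseline recording on day 13 or 15 post-plating. Viability by CellTiter Blue resazurin reduction (1:6 reagent dilution), fluorescence 544/590 nm; loss of signal versus DMSO.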
# [10] = CCTE_Shafer_MEA_acute_LDH: CCTE's Lactate Dehydrogenase Assay for Cytotoxicity in the Neural Acute Assay, Shafer Lab (AID 2284086; active means hit-call score of the fitted dose curve at least 0.9, where 1 is the maximum;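 further: active means LDH release rises above DMSO vehicle level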)
# How it was run: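 Rat cortical neurons cultured on microelectrode arrays; baseline 40-min recording, compound added, second 40-min recording; medium then sampled for released LDH (colorimetric kit, 490 nm). DMSO = negative control.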
# [11] = CCTE_Shafer_MEA_dev_mutual_information_norm: CCTE's Neural Network Formation Assay for Mutual Information Normalization, Shafer Lab (AID 2284091);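 further: mutual information between electrodes summarised as area under curve across four recording days; potency is for a decrease in mutual information relative to DMSO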
# How it was run: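 Developing rat cortical networks on 16-electrode MEA wells are treated throughout formation (DIV 0–12). Shared electrode information is recorded four times, converted to area-under-curve, and fitted for decreases against DMSO vehicle.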
# [12] = CCTE_Shafer_MEA_dev_correlation_coefficient_mean: CCTE's Neural Network Formation Assay for Mean Correlation Coefficient, Shafer Lab (AID 2284093);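 further: well mean pairwise spike train correlation integrated as AUC over recording days 5 to 12; potency fitted for loss of correlation relative to DMSO vehicle wells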
# How it was run: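 Spontaneous activity recorded on days 5, 7, 9 and 12 post-plating; pairwise spike correlations are averaged across active electrodes and collapsed to an area-under-curve. Rat cortical cultures are dosed from plating through 12 days, with compound renewed at media changes.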
# [13] = CCTE_Mundy_HCI_Cortical_Synap_Neur_Matur_NeuriteSpotCountPerNeuriteLength: CCTE's Synaptogenesis and Neurite Maturation Assay in rat cortical cells for Neurite Spot Count per Neurite Length, Mundy Lab (AID 2284210)
# How it was run: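 Primary rat cortical neurons, compound exposure DIV 7–12, 288.33 h endpoint. Hoechst, anti-MAP2 and anti-synaptophysin labelling; neurite-associated puncta per neurite length scored by automated imaging relative to DMSO controls.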
# [14] = CCTE_Mundy_HCI_Cortical_Synap_Neur_Matur_BPCount: CCTE's Synaptogenesis and Neurite Maturation Assay in rat cortical cells for Branch Point Count, Mundy Lab (AID 2284211)
# How it was run: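 Rat primary cortical cultures, AraC added DIV 5; chemicals dosed DIV 7 through DIV 12. Fixed cells stained for MAP2, synaptophysin and Hoechst; neurite branch points counted by automated high-content imaging, fitted relative to DMSO.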
# [15] = CCTE_Mundy_HCI_Cortical_NOG_NeuriteCount: CCTE's Neurite Outgrowth Assay in rat cortical cells for Neurite Count, Mundy Lab (AID 2284212);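 further: cells fixed about two days after chemical exposure began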
# How it was run: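 Neurite number per cell from high-content imaging of betaIII-tubulin immunostaining, with Hoechst nuclear counterstain.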
# [16] = CCTE_Mundy_HCI_Cortical_NOG_NeuriteLength: CCTE's Neurite Outgrowth Assay in rat cortical cells for Neurite Length, Mundy Lab (AID 2284213)
# How it was run: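 Neurite length was read by high-content imaging of βIII-tubulin-labelled neurites in rat primary cortical cultures. Activity was fitted relative to DMSO.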
# [17] = CCTE_Mundy_HCI_Cortical_Synap_Neur_Matur_NeuriteLength: CCTE's Synaptogenesis and Neurite Maturation Assay in rat cortical cells for Neurite Length, Mundy Lab (AID 2284214)
# How it was run: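 Rat cortical neurons, AraC at DIV 5; compound + media change DIV 7, end DIV 12 (288.33 h). Fix, MAP2/synaptophysin/Hoechst immunostain, automated HCI of neurite length vs DMSO.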
# [18] = CCTE_Mundy_HCI_Cortical_Synap_Neur_Matur_SynapseCount: CCTE's Synaptogenesis and Neurite Maturation Assay in rat cortical cells for Synapse Count, Mundy Lab (AID 2284218)
# How it was run: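 Primary rat cortical culture; AraC DIV 5 to arrest glia; compound + media change DIV 7; terminated DIV 12. PFA/Hoechst fix, anti-MAP2 + anti-synaptophysin immunostain; HCI synapse count/neuron; DMSO = baseline.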
# [19] = CCTE_Mundy_HCI_Cortical_Synap_Neur_Matur_NeuriteCount: CCTE's Synaptogenesis and Neurite Maturation Assay in rat cortical cells for Neurite Count, Mundy Lab (AID 2284222);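 further: exposure from day 7 to day 12 in vitro with readout at day 12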
# How it was run: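 Rat primary cortical cells; AraC added at DIV 5, chemicals dosed with media change at DIV 7 through DIV 12. MAP2/synaptophysin/Hoechst immunostaining, high-content imaging of neurite number; fitted relative to DMSO.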
# [20] = CCTE_Mundy_HCI_Cortical_Synap_Neur_Matur_CellBodySpotCount: CCTE's Synaptogenesis and Neurite Maturation Assay in rat cortical cells for Cell Body Spot Count, Mundy Lab (AID 2284223)
# How it was run: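 Synapse number at neuronal cell bodies was quantified as synaptophysin puncta per neuron in rat cortical cultures exposed from DIV 7 to DIV 12. Values were normalised to DMSO.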
# [21] = CCTE_Mundy_HCI_Cortical_NOG_NeuronCount: CCTE's Neurite Outgrowth Assay in rat cortical cells for Neuron Count, Mundy Lab (AID 2284236; active means hit-call score of the fitted dose curve at least 0.9, where 1 is the maximum;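 further: neurons counted by imaging betaIII-tubulin and Hoechst stained cortical cells; cells exposed to compound for about 48 hours before fixation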)
# How it was run: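 Read-out: neuron number by high-content imaging of betaIII-tubulin (Alexa Fluor-488) and Hoechst-labelled rat primary cortical cells.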
# [22] = CCTE_Mundy_HCI_Cortical_NOG_BPCount: CCTE's Neurite Outgrowth Assay in rat cortical cells for Branch Point Count, Mundy Lab (AID 2284237)
# How it was run: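 Measured 50.33 h after dosing, this morphology endpoint uses rat primary cortical cultures labelled for betaIII-tubulin. Branch points are quantified by high-content imaging, with DMSO as negative control and baseline.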
# [23] = CCTE_Mundy_HCI_hNP1_Casp3_7: CCTE's Caspase-Glo 3/7 Assay in human neuroprogenitor cells for Apoptosis, Mundy Lab (AID 2284240)
# How it was run: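 Apoptosis is scored by activated caspase-3/7 luminescence in WA09-derived neural progenitor cells, measured 26.5 h after chemical dosing. Values represent gain of signal relative to DMSO vehicle.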
# [24] = CCTE_Mundy_HCI_iCellGluta_NOG_NeuronCount: CCTE's Neurite Outgrowth Assay in iCellGluta cells for Neuron Count, Mundy Lab (AID 2284340; active means hit-call score of the fitted dose curve at least 0.9, where 1 is the maximum;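 further: cells fixed about 48 h after compound addition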)
# How it was run: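 Neuron count read by automated high-content imaging of Hoechst 33342 and betaIII-tubulin/Alexa Fluor-488 labelling in human iPSC glutamatergic neurons. Activity fitted relative to DMSO.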
# [25] = CCTE_Mundy_HCI_iCellGluta_NOG_NeuriteCount: CCTE's Neurite Outgrowth Assay in iCellGluta cells for Neurite Count, Mundy Lab (AID 2284342; active means hit-call score of the fitted dose curve at least 0.9, where 1 is the maximum;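 further: chemical exposure about 48 hours starting 2 hours after plating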)
compound,measurement,setting,value
CC1(C)[C@H](C=C(Cl)Cl)[C@@H]1C(=O)O[C@@H](C#N)c1cccc(Oc2ccccc2)c1,outcome,[1],inactive
same,outcome,[2],inactive
same,AC50,[3],4.81 µM (active)
same,AC50,[4],8.44 µM (active)
same,AC50,[5],4.92 µM (active)
same,AC50,[6],4.6 µM (active)
same,AC50,[7],5.97 µM (active)
same,AC50,[8],15 µM (active)
same,outcome,[9],inactive
same,outcome,[10],inactive
same,AC50,[11],2.25 µM (active)
same,AC50,[12],4.79 µM (active)
same,outcome,[13],inactive
same,outcome,[14],inactive
same,outcome,[15],inactive
same,outcome,[16],inactive
same,outcome,[17],inactive
same,outcome,[18],inactive
same,outcome,[19],inactive
same,outcome,[20],inactive
same,outcome,[21],inactive
same,outcome,[22],inactive
same,outcome,[23],inactive
same,outcome,[24],inactive
same,outcome,[25],inactive
